# Hits are enriched below; roughly 2.5% of the tested compounds scored in any of these assays.
# D2 ag-1 – D2 dopamine receptor (human) agonism | HEK293 T-REx D2 cells, calcium flux agonist mode | 340,000 tested, 0.53% active | activation, % at 2 µM;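 active = activation over 3 SD above normal in the single-dose calcium agonist read, cut at about 30% in these data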; also: 0% is about no effect
# Target sequence (P14416 whole entry, looked up): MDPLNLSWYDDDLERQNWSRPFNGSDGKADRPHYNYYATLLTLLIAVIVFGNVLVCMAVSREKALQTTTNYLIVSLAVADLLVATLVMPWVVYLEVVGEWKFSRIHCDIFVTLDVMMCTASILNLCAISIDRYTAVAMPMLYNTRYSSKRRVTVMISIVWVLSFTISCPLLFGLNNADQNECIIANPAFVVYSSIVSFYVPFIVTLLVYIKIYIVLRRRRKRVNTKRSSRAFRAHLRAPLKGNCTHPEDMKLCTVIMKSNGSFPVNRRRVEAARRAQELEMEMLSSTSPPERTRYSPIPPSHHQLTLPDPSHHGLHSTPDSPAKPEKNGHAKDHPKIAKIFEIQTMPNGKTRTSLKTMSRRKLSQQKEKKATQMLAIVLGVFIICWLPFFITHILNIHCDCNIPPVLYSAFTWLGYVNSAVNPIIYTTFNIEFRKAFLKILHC
#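 Tetracycline-induced HEK293 T-REx cells with force-coupled D2 receptor, plated overnight at 30 C, loaded with no-wash calcium dye. After a 10 s baseline, compound was pin-added and calcium flux read kinetically for 180 s; calcium rises flagged agonists.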
# D2 antag – antagonists of human D2 dopamine receptor | P14416 | HEK293 TREx D2 cells, calcium flux, dopamine EC80 | inhibition, % at 10 µM | 340,000 tested, 2% active; in the data active = inhibition above about 30%; inactive = below that, where a call was filed; also: 0% is about no effect
#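 In this primary screen, negative modulation is detected by tracking calcium flux after an EC80 dopamine challenge in inducible HEK293 T-REx D2 cells preexposed to test compound for 180 s.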
# Anesthetic bind – binds horse apoferritin like a general anesthetic. apoferritin/1-aminoanthracene competitive binding, fluorescence. 350,000 tested, 0.074% active. P02791. Potency, µM (doses to about 77.5 µM), without a hit: at the top dose activity change, negative = displacement, usual class: inhibitors. AID 485281; also: potency is read from the fitted curve at half-maximal effect; % is scaled to controls: 0 for no effect and ±100 for the full control effect; nearly all actives have a fitted effect of over 20% in size
# Target sequence (P02791 2-175 limits assumed): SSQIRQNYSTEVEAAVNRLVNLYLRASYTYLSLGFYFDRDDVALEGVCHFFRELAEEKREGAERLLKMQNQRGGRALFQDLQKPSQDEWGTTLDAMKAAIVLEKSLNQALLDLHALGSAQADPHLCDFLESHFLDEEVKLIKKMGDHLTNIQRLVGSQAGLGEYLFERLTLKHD
#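 Horse-spleen apoferritin (10 uM) was mixed with 50% saturated 1-aminoanthracene in PBS, exposed to compounds for 10 min at room temperature, and read for fluorescence (ex 380 nm, em 535 nm). Competitive displacement was fitted with a four-parameter Hill equation.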
# D2 PAM-1 – human D2 receptor positive allosteric modulation; P14416; DiscoveRx D2 beta-arrestin cells, luminescence, 90 min; 100% = 57 uM dopamine signal; potentiation, % (test concentration not listed); 360,000 tested, 0.23% active; AID 624464; in the data active = potentiation above about 50%; inconclusive = mostly about 30% to 49%
#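 PathHunter beta-arrestin assay in DiscoveRx D2 cells. Compounds were added with an EC20 of dopamine (50 nM final) for 90 min at 37 deg C. Luminescence was read 1 h after detection reagent, with 57 uM dopamine as the EC100 control.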
# D2 ag-2 – agonists of human D2 dopamine receptor (beta-arrestin) | DiscoveRx PathHunter D2 beta-arrestin, luminescence, 90 min; 100% = 57 uM dopamine signal | activation, % (test concentration not listed) | 360,000 tested, 0.084% active | AID 624465; in the data active = activation above about 40%; inconclusive = between about 15% and that limit
#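 Agonist mode: compounds alone added to overnight-plated D2 PathHunter cells for 90 min at 37 C, with 57 uM final dopamine (EC100) defining full response. Beta-arrestin recruitment detected by chemiluminescent reagent, read after 1 h at ambient temperature.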
# D2 PAM-2 – positively modulates the human D2 dopamine receptor allosterically. potentiation, % at 10 µM. HEK293 T-REx D2, calcium flux, EC20 dopamine potentiation. 340,000 tested, 0.34% active. P14416. AID 485347;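 active = potentiation over 3 SD above the plate norm, cut at about 30% in these data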; also: 0% is about no effect
#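 Tetracycline-induced HEK293 T-REx cells force-coupled to calcium signalling expressed D2; compounds were pin-added after a 10 s baseline, read kinetically 180 s, then an EC20 dopamine challenge followed with a further 180 s calcium read.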
# D3 arrestin ag – D3 receptor agonism confirmed, beta-arrestin readout | 2,300 tested, 4% active | Potency, µM (series often up to 76.9 µM), for the others: top-dose activation, most hits filed as activators | DiscoveRx D3 beta-arrestin cells, luminescence, 90 min | AID 720506 | shares compounds with D2 ag-1;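 also: potency is read from the fitted curve at half-maximal effect; 100% = dopamine control response; nearly all actives have a fitted effect of over 70% in size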
# D2 ag-3 – activates human D2 dopamine receptor in D3 counterscreen; shares compounds with D2 ag-1; DiscoveRx PathHunter D2 beta-arrestin, luminescence, 90 min; response scale: percent relative to full dopamine signal; Potency, µM (top dose mostly 76.9 µM), inactives show at the highest dose activation, usual class: activators; 2,300 tested, 5.9% active; AID 720507; also: potency is read from the fitted curve at half-maximal effect; % of control where 0% means no effect; nearly all actives have a fitted effect of over 70% in size
# Active calls of the source: *; ? = inconclusive; . = not tested or not shown. Unless noted, calls follow the shape of the dose curve; as a rule, active = well fitted curve in the direction sought with a large enough effect; inconclusive = small, poorly fitted or top-dose-only effect, or another doubt; inactive = no such curve, though single readings can be large; an effect the other way counts as inactive or inconclusive.
SMILES,D2 ag-1,D2 antag,Anesthetic bind,D2 PAM-1,D2 ag-2,D2 PAM-2,D3 arrestin ag,D2 ag-3
COc1ccccc1N1CCN(CCCNC(=O)Cn2ncc3c([nH]c4ccccc43)c2=O)CC1,26.9,90.3*,7.8%,-34.2,-4.5,-25.6,-24.1%,7.0%
Cc1nn(C)c2c1c(-c1ccccc1)cc(=O)n2Cc1ccc(Br)cc1F,1.1,.,6.1%,.,.,-0.4,.,.
O=C(CN1CCN(c2ccccc2)CC1)Nc1ccc(OCc2ccccc2)cc1,43.7*,55.5*,-10.9%,-19.5,12.1,-13.7,?,18.2%
CCOc1ccccc1N1CCN(Cc2ccc(OC)c(OC)c2OC)CC1,-3.2,23.2,-14.5%,-20.3,-1.4,0.9,.,.
COc1ccccc1NS(=O)(=O)c1ccc(NC(=O)c2nc3nc(C)cc(C(F)F)n3n2)cc1,-2.1,38.6*,?,-0.2,-3.1,9.1,-5.5%,0.9%
[O-]/[N+](=C/c1ccccc1)c1ccccc1,0.0,-7.8,.,-8.5,-2.6,-12.7,2.0%,-3.0%
Cc1ccccc1[C@@H](NC(=O)OC(C)(C)C)C(=O)OC(C)(C)C,-1.2,-6.6,.,-6.1,-3.9,4.9,-12.2%,2.0%
CCNC(=O)C(=O)Nc1ccc([N+](=O)[O-])cc1,25.2,-23.2,-0.4%,-10.3,-1.4,-9.1,-1.2%,-0.7%
O=Cc1c(N2CCCCCC2)nc2ccccn2c1=O,56.2*,-6.7,-19.8%,-3.2,4.1,-15.9,-0.6%,0.7%
CC1CC1C(=O)Nc1ccc(S(=O)(=O)N2CCCCC2)cc1 (stereo unspecified),.,.,.,-22.4,-2.0,.,0.8%,3.3%
CCOC(=O)C1(C)CCN1C(=O)c1cccc(OC)c1 (stereo unspecified),.,.,.,0.7,-3.1,.,.,.
COc1ccc(CNC(=O)C[C@H]2C[C@H](C(=O)N3CCOCC3)[C@@]3(CCC4CCCC4)c4[nH]c5cc(-c6ccco6)ccc5c4CCN3C2=O)cc1OC,.,.,.,-9.4,-3.3,.,.,.
COc1ccc(NC(=O)c2nc3nc(C)cc(C(F)F)n3n2)cc1OC,-0.2,8.1,2.0%,-6.6,1.8,5.2,.,.
Cc1n[nH]c(C)c1S(=O)(=O)N1CCC(C(=O)N2CCn3c2nc2ccccc23)CC1,47.8*,39.3*,-14.5%,-33.6,-7.2,-8.4,-28.8%,-12.2%
O=C(NCc1ccccc1)c1cccc(S(=O)(=O)N2CCCCC2)c1,-1.2,2.8,-14.9%,-1.3,3.5,0.6,.,.
CC(=O)c1ccc(N2CCN(C(=O)C3CCN(S(=O)(=O)c4ccc(F)cc4)CC3)CC2)cc1,0.5,-7.4,.,-2.0,5.4,6.1,.,.
O=C(CSc1ncn[nH]1)N1N=C2/C(=C/c3ccccc3)CCCC2C1c1ccccc1 (stereo unspecified),41.3*,33.3*,-22.4%,9.4,11.7,-13.6,6.3%,?
C=CCn1c(COc2ccc(Cl)cc2)nnc1SCC(=O)Nc1ccc(S(N)(=O)=O)cc1,59.0*,0.8,3.9%,-9.5,1.1,-17.4,1.9%,-2.8%
CC1CCN(C(=O)c2ccc(Br)c(S(=O)(=O)N3CCOCC3)c2)CC1,-0.1,-15.3,-7.6%,-3.9,-1.5,-3.0,.,.
O=C(CCc1nnc2n(Cc3ccc(Cl)cc3)c(=O)c3ccccc3n12)N1CCN(c2ccccn2)CC1,-0.5,-19.1,-4.2%,-5.4,4.6,-2.4,.,.
Cn1c(N2CCN(c3ccccn3)CC2)nc2c1c(=O)n(Cc1ccc(Cl)cc1)c(=O)n2C,46.6*,48.7*,-5.5%,-6.5,5.3,-9.7,17.6%,?
COc1ccc(NC(=O)CSc2nnc(C3CC3)n2C)cc1,2.2,5.1,-0.9%,-13.0,-0.8,-0.7,.,.
CCC(C(=O)NC(C)(C)C)N(Cc1ccco1)C(=O)Cn1nnc(-c2ccc(F)cc2)n1 (stereo unspecified),-0.3,-4.6,-14.5%,-6.2,-5.2,6.1,.,.
CCCn1c2ccccc2c2cnn(CC(=O)OC)c(=O)c21,41.1*,-8.7,-5.8%,-12.0,-2.8,2.8,0.7%,-0.7%
O=C(c1cccs1)N1CCN(Cc2ccncc2)CC1,62.6*,21.4,-11.7%,3.1,14.0,-20.0,12.6%,?
SMILES,D2 ag-1,D2 antag,Anesthetic bind,D2 PAM-1,D2 ag-2,D2 PAM-2,D3 arrestin ag,D2 ag-3
Cc1c(CN2CCc3c([nH]c4ccccc34)C2C2CCCCC2)cnn1C (stereo unspecified),1.0,-5.5,-6.5%,-17.7,-0.2,4.2,.,.
Cc1cc(-c2ccc(C(C)C)c(S(=O)(=O)NCc3ccco3)c2)on1,-0.4,-12.4,-11.0%,2.9,0.8,-0.7,.,.
Cn1c(=NC(=O)COc2ccccc2)sc2cccc(F)c21,1.5,3.1,-8.0%,0.4,-0.9,-6.0,-4.0%,-2.3%
COc1ccc(C(=N/O)/C(=N/O)c2ccc(OC)cc2)cc1,1.1,39.6*,-5.6%,2.3,1.9,6.5,-9.0%,-2.0%
CCOC(=O)c1c(CSc2ccccc2)n(C)c2cc(Br)c(O)c(CN(C)C)c12,-0.7,-5.8,1.8%,-4.4,0.7,-3.0,.,.
Nc1ccn(CC(=O)NCc2ccc3[nH]ccc3c2)c(=O)n1,0.0,7.4,.,-4.9,-4.0,-2.4,11.9%,?
COc1ccc(C(C)(C)C)cc1NC(=O)CCN1C(=O)NC(C)(C)C1=O,.,.,.,-1.4,-2.4,.,.,.
Cc1ccc(C(=O)CC2(O)C(=O)N(Cc3ccccc3)c3ccccc32)c(C)c1 (stereo unspecified),1.4,.,?,.,.,11.6,.,.
COc1cc(C(=O)OCC(=O)Nc2sccc2C(N)=O)cc(OC)c1OC,-4.4,15.5,-22.5%,10.2,10.9,5.9,.,.
CCc1ccccc1NC(=O)C1CCCN1S(=O)(=O)c1ccc(-c2ccc(=O)[nH]n2)s1 (stereo unspecified),9.7,-14.9,-15.4%,-10.1,7.3,5.1,11.4%,2.2%
CCN(CC)S(=O)(=O)c1ccc(C)c(NC(=O)CNCc2ccccc2OC)c1,81.7*,96.3*,2.3%,0.7,?,-31.5,?,?
Cc1cc(-c2ccc(C)c(S(=O)(=O)NCCC(C)N3CCCCCC3)c2)on1 (stereo unspecified),-1.3,3.9,-0.3%,-7.7,1.1,2.9,.,.
CCOc1cc(C)cc2oc(=O)cc(-c3ccccc3)c12,.,.,?,-14.2,0.0,.,.,.
CCC(c1ccccc1)c1nc(-c2cccnc2)no1 (stereo unspecified),-0.6,2.1,5.7%,-7.1,-0.4,6.0,.,.
